Source: PubChem BioAssay
PLK1 PBD block: qHTS for Inhibitors of PLK1-PDB (polo-like kinase 1 - polo-box domain): Primary Screen; Serine/threonine-protein kinase PLK1 (Homo sapiens), P53350; Plk1 PBD binding of FITC phosphopeptide, fluorescence polarization; Potency, µM, actives largely listed as inhibitors; 360,000 tested, 2.8% active; note: series mostly up to about 57 µM; nearly all actives have a fitted effect of over 65% in size
Tb PFK block: qHTS Assay to Find Inhibitors of T. brucei phosphofructokinase; 330,000 tested, 0.17% active; ATP-dependent 6-phosphofructokinase (Trypanosoma brucei brucei), O15648; Potency, µM (doses to about 57.5 µM), usual class: inhibitors; T. brucei PFK, ADP-Glo luminescence; note: nearly all actives have a fitted effect of over 60% in size
Target sequence (O15648 whole entry, looked up): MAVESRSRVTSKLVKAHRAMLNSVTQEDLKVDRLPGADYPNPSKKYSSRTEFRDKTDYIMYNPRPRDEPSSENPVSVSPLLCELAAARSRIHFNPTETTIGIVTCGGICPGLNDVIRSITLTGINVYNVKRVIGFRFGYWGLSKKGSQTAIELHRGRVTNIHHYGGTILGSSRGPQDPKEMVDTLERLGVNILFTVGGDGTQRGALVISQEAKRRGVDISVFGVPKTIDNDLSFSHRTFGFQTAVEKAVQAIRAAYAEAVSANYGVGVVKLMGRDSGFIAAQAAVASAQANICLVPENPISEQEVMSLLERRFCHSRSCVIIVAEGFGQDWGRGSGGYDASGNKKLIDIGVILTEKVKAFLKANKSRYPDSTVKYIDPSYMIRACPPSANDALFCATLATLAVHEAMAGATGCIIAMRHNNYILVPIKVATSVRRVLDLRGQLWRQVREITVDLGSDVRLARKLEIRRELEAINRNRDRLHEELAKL
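Luminescent ADP detection (ADP-Glo, two-step: ATP depletion then ADP-to-ATP conversion for luciferase) reported PFK activity after 45 min room-temperature reaction of 1.25 nM enzyme with 0.5 mM F6P and 0.1 mM ATP at pH 8.0.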
VDR inh: Inhibitors of the vitamin D receptor (VDR): qHTS; Vitamin D3 receptor (Homo sapiens), P11473; VDR-SRC2-3 peptide fluorescence polarization, 2 h; Potency, µM, usual class: inhibitors; 400,000 tested, 0.93% active; AID 504847, 2011
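VDR–SRC2-3 interaction, FP format. Cmpds 23 nl via pintool, brief spin, 2 h ambient incubation.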
BRCA1 expr act: qHTS Assay to Identify Small Molecule Activators of BRCA1 Expression; MCF7-BRCA1-FFLuc reporter, luminescence, 48 h; response scale: scaled: vehicle 0%, 10 µM genistein 100%; AID 624202, 2012; Potency, µM (doses to about 46.1 µM), usual class: activators; 380,000 tested, 1.1% active; note: nearly all actives have a fitted effect of over 80% in size
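Activators of BRCA1 expression were detected as increased firefly luciferase luminescence in engineered MCF7 cells after 48 h compound incubation. Signals were scaled to genistein 10 microM as full activation.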
Of the large screens only hits and unclear results are named; the others gave an inactive call. Hits are enriched below; roughly 3.9% of the tested compounds scored in any of these assays. Calls come from the whole dose curve; as a rule, active = well fitted curve in the direction sought with a large enough effect; inconclusive = small, poorly fitted or top-dose-only effect, or another doubt; inactive = no such curve, though single readings can be large; an effect the other way counts as inactive or inconclusive.

OC[C@H]1O[C@@H](c2nc(-c3ccc(Br)cc3)no2)C[C@@H]1O	BRCA1 expr act 7.94µM (no result: Tb PFK block, VDR inh)
CC1CCc2nn(CC(=O)NCc3ccc(F)cc3)cc2C1 (centres undefined)	PLK1 PBD block inconclusive
CCOC(=O)c1sc(=NC(=O)CCSc2ccccc2)n(C)c1C	BRCA1 expr act 10µM
O=c1oc2ccc3ccccc3c2cc1-c1nc2c(s1)CCc1ccccc1-2	none (no result: PLK1 PBD block, Tb PFK block)
CCOC(=O)c1cnn(-c2ccc(C)cc2)c1N	BRCA1 expr act 11µM
COC(=O)C1=C(C(=O)OC)SC2(S1)C(C(=O)OC)=C(C(=O)OC)SC1=C2c2cc(C)ccc2NC1(C)C	PLK1 PBD block 3.36µM, VDR inh inconclusive
CC(=O)C1=C(O)C(=O)N(CCC(=O)O)C1c1ccccc1[N+](=O)[O-] (centres undefined)	none
Cn1c(=O)c2c(-c3ccccc3)n(-c3cccc(C#N)c3)cc2n(C)c1=O	none (no result: PLK1 PBD block, Tb PFK block, BRCA1 expr act)
CCOC(=O)c1c(/N=C/c2ccccc2O)sc2c1CCC2	PLK1 PBD block inconclusive
NC(=O)c1c(NC(=O)CN2CCCC2)sc2c1CCCC2	PLK1 PBD block 2.99µM, VDR inh inconclusive
CC(=O)N(c1ccc2oc(=O)sc2c1)S(=O)(=O)c1ccc(C(=O)O)cc1	PLK1 PBD block inconclusive, Tb PFK block inconclusive, VDR inh 79.4µM
O=P1(O)Cc2ccccc2-c2ccccc21	none (no result: Tb PFK block)
C1CCC[C@H]2CCCN3CC[C@H](CCCCCC[C@@H]4CCCN5CC[C@H](CC1)OC45)OC23	none (no result: PLK1 PBD block, Tb PFK block, BRCA1 expr act)
Cc1ccncc1C(=O)O	none (no result: PLK1 PBD block, Tb PFK block, BRCA1 expr act)
O=P(Nc1ccccc1)(Nc1ccccc1)c1ccccc1	none (no result: Tb PFK block)
O=C(O)c1ccccc1/C=N/n1c(C2CCCCC2)n[nH]c1=S	VDR inh inconclusive
Nc1ccc2nn(-c3ccccc3)nc2c1	PLK1 PBD block 21.2µM
CC(C)Sc1nsc2nc(=O)c(/C=C3\C=Nc4ccccc43)c(N)n12	PLK1 PBD block 27µM
CC(C(=O)Nc1ccc(O)cc1)c1cccc(C(=O)c2ccccc2)c1 (centres undefined)	PLK1 PBD block 11.9µM
CCCCc1ccc(-c2nc(N)n[nH]2)cc1	BRCA1 expr act 7.9µM
CC1CCN(C(=O)c2cc3ccccc3o2)CC1	BRCA1 expr act 11.2µM
O=C(O)c1ccccc1-c1ccccc1C(=O)Nc1ccc(F)cc1	none
Nc1c2c3c(sc2nc(=O)n1N)CCCC3	none
COc1cc(C)c(S(=O)(=O)N2CCCC2)cc1C	none
COC(=O)C1C(=O)NC(SC)=C(C#N)C1c1ccccc1 (centres undefined)	none
O=C(c1ccc2c(c1)N(Cc1ccccc1)C(=O)c1ccccc1S2=O)N1CCC(Cc2ccccc2)CC1 (centres undefined)	none (no result: PLK1 PBD block, Tb PFK block)
O=C(NCc1ccco1)c1c2c(nc3ccccc13)CCC2	PLK1 PBD block 2.99µM
CCOC(=O)C1=C(C)OC2(O)c3ccccc3C(=O)C12O (centres undefined)	VDR inh 5.01µM
CC(=O)C(C)Oc1ccc2c3c(c(=O)oc2c1)CCCC3 (centres undefined)	BRCA1 expr act 11µM
O=C(CC12CC3CC(CC(C3)C1)C2)N/N=C/c1ccncc1	PLK1 PBD block 27µM, VDR inh inconclusive
Nc1nc2sc3c(c2c(=O)s1)CCCC3	BRCA1 expr act 11.2µM
c1ccc(CCNc2nc(-c3cccnc3)cs2)cc1	BRCA1 expr act 8.9µM
COc1ccc(-c2nnc(SCC(=O)NCc3ccccc3)nc2-c2ccc(OC)c(OC)c2)cc1OC	none (no result: PLK1 PBD block, Tb PFK block, BRCA1 expr act)
O=C(COc1ccc(/C=N/NC(=O)c2ccccc2O)cc1)Nc1ccc([N+](=O)[O-])cc1	PLK1 PBD block 21.2µM
CCc1cccc(C)c1NC(=O)c1cn2c3c(ccc(Cl)c3c1=O)OC(C)C2 (centres undefined)	none (no result: PLK1 PBD block, Tb PFK block, BRCA1 expr act)
COc1ccc(C(=O)NCC(c2ccc(N(C)C)cc2)N2CCc3ccccc32)cc1 (centres undefined)	none (no result: PLK1 PBD block, Tb PFK block, BRCA1 expr act)
O=C(c1ccc(Br)cc1)C(CN1CCOCC1)c1ccccc1 (centres undefined)	PLK1 PBD block inconclusive, VDR inh 40µM
Cc1cc(OC(C)C(=O)NCc2cccnc2)c2c(C)cc(=O)oc2c1 (centres undefined)	PLK1 PBD block 26.7µM
COc1ccc2c(c1)C(=O)[C@@H](OC(=O)NC1CCCC1)[C@H](c1ccc(OC)c(Br)c1)O2	none (no result: PLK1 PBD block, Tb PFK block, BRCA1 expr act)
O=S(=O)(Cc1ccccc1)N(O)c1ccccc1	PLK1 PBD block inconclusive, VDR inh 40µM
CS(=O)(=O)NCCn1ccc2ccccc21	PLK1 PBD block 29.9µM
CCCCC[C@H](O)/C=C/C=C\C/C=C\CCCCCCC(=O)O	none (no result: PLK1 PBD block, Tb PFK block, BRCA1 expr act)
CSCCC(NS(=O)(=O)c1ccccc1)C(=O)Nc1nccs1 (centres undefined)	PLK1 PBD block inconclusive
COc1ccc2ccccc2c1C1CC(=O)N2CN(C)CSC2=C1C#N (centres undefined)	PLK1 PBD block 7.52µM, VDR inh 25.1µM
COc1ccc(O)c(C(=O)c2cc(SCC(=O)O)c3nc4sc5c(c4c(=O)n3c2)CCCC5)c1	PLK1 PBD block 27µM, BRCA1 expr act inconclusive
NC(=O)c1c(NC(=O)CCCn2cnc([N+](=O)[O-])n2)sc2c1CCCC2	PLK1 PBD block 4.74µM, VDR inh 44.7µM
CC(=O)c1ccc2c(c1)c(C#N)c1ccccc1[n+]2[O-]	PLK1 PBD block 2.38µM
O=C(CSc1nc2ccccc2s1)N1CCCCC1	PLK1 PBD block 15µM, BRCA1 expr act inconclusive
CCOC(=O)Cn1nnc(-c2ccccc2)n1	none
CCC(=O)OCCCNc1nc(-c2ccc(Cl)cc2)nc2ccccc12	none (no result: PLK1 PBD block, Tb PFK block, BRCA1 expr act)
CC1(CCc2ccccc2)NC(=O)N(CC(=O)O)C1=O (centres undefined)	PLK1 PBD block 23.8µM, VDR inh inconclusive
CC(=O)N1C(=O)c2cccc3cccc(c23)C(=O)N1C(C)=O	none
CC(C)CCN1C(=O)c2ccc(C(=O)Nc3ccc(Br)cc3C(=O)O)cc2C1=O	PLK1 PBD block inconclusive, VDR inh 79.4µM
OC[C@@H]1CN(Cc2ccco2)C[C@H](n2cnc3c(N4CCOCC4)ncnc32)O1	none (no result: Tb PFK block, VDR inh)
Cn1cc(C(=O)NCCc2ccccc2)c(=O)c2cc(S(=O)(=O)N3CCOCC3)ccc21	PLK1 PBD block 30µM, VDR inh inconclusive (no result: Tb PFK block)
CC(CC(=O)c1cccs1)CC(=O)c1cccs1	BRCA1 expr act 12.6µM
CCSc1ncc(Cl)c(C(=O)N(Cc2ccccc2)Cc2ccco2)n1	none (no result: PLK1 PBD block, Tb PFK block, BRCA1 expr act)
COc1cc(/C=C2/S/C(=N/S(=O)(=O)Cc3ccccc3)NC2=O)c([N+](=O)[O-])cc1OC	PLK1 PBD block 24µM
O=C(OCC(=O)N1N=C(c2ccc(Cl)cc2)CC1c1ccco1)c1cncc(Br)c1 (centres undefined)	PLK1 PBD block inconclusive, VDR inh 70.8µM
CCOC(=O)c1scc(-c2ccc(C)cc2)c1S(=O)(=O)Nc1ccc(F)c(F)c1	none (no result: PLK1 PBD block, Tb PFK block, BRCA1 expr act)
CNC(=O)C1CCC(Cn2c(=O)c3sccc3n(CC(=O)Nc3cc(F)ccc3F)c2=O)CC1 (centres undefined)	none (no result: PLK1 PBD block, Tb PFK block, BRCA1 expr act)
O=C(O)c1ccc(COc2ccc(CO)cc2Cl)cc1	PLK1 PBD block inconclusive, BRCA1 expr act 7.94µM
CCSc1nnc2c(n1)OC(C)(C)Nc1ccccc1-2	none
C#CCNCCS(=O)(=O)N(Cc1ccc(Br)cc1)[C@@H](C)C(=O)O	none
CCOC(=O)c1c(NC(=O)c2ccccc2C)sc2c1CC(C)(C)OC2	PLK1 PBD block 21µM
